Normalized B-score (activity score, 25-100; higher = stronger inhibition) data for 55 molecules are collected here from PubChem BioAssay AID588511 (Johns Hopkins Ion Channel Center, 2011).

Out of some 310,000 compounds screened, about 3,600 (1.2%) were called active.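 Rule for the calls: active = ratio plate-corrected score three or more library SD toward inhibition, starting fluorescence score within five deviations; inactive = the rest.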 The sample as a whole holds a higher share of actives than the screen did.

The target in this assay is Anoctamin-1 (Mus musculus) (UniProt Q8BHY3). Nature of the assay: TMEM16A chloride channel inhibitors, primary screen, cell-based, HTS (AID 588511).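 For Normalized B-score (activity score, 25-100; higher = stronger inhibition): score derived from kinetic fluorescence span divided by baseline fluorescence per well.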 As to conditions: HEK293 TMEM16A/YFP iodide influx fluorescence, ionomycin; at 10 µM.
Anoctamin-1 (Mus musculus), sequence (Q8BHY3 whole entry, looked up): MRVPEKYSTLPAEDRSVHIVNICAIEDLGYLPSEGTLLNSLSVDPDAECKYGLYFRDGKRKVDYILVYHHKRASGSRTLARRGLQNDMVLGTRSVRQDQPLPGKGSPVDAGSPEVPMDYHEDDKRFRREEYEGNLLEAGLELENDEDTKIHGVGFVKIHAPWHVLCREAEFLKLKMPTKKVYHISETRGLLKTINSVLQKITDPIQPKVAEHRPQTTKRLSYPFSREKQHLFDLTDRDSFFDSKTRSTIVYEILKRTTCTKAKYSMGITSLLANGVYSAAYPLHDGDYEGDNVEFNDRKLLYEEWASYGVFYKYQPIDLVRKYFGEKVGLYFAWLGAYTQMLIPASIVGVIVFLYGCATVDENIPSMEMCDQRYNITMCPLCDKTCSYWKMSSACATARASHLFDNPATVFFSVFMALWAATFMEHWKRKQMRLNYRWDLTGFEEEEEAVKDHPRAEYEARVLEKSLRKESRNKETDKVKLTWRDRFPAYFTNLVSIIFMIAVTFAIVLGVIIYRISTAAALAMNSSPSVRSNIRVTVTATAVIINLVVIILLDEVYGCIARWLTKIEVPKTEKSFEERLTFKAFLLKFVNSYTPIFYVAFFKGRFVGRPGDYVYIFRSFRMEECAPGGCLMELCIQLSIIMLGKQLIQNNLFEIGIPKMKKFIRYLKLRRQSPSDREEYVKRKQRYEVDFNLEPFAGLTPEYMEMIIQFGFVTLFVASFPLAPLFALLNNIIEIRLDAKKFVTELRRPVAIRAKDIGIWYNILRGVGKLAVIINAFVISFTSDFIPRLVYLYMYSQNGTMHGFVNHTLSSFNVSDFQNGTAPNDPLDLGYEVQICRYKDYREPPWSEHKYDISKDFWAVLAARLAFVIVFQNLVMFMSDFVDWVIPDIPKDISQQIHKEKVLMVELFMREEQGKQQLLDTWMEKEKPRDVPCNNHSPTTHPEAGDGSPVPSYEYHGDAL
As for `N#Cc1c(-c2ccccc2)nc(SCc2ccc([N+](=O)[O-])cc2)[nH]c1=O`, the normalized B-score (activity score, 25-100; higher = stronger inhibition) entry was “inactive”.

Take `Cc1cc(-c2ccc(C)c(S(=O)(=O)Nc3ccc(S(N)(=O)=O)cc3)c2)on1`: the normalized B-score (activity score, 25-100; higher = stronger inhibition) entry was “inactive”.

In the case of `COc1ccc(-c2csc(NC(=O)COC(=O)Cc3ccc(Cl)cc3Cl)n2)cc1`, the normalized B-score (activity score, 25-100; higher = stronger inhibition) entry is “inactive”.

As to `C[C@H]1CCC(=O)N([C@H](CSc2ccccc2)Cc2ccccc2)CC1`, the normalized B-score (activity score, 25-100; higher = stronger inhibition) was 25 (active).

In the case of `Cc1ccc(CN2CCN(Cc3ccc(OCCO)cc3)CC2CCO)o1` (stereo not given), the normalized B-score (activity score, 25-100; higher = stronger inhibition) entry was “inactive”.

On to `Cc1cccc2c1cnn2C(=O)CCC(=O)NC1CCCCC1`, for which the normalized B-score (activity score, 25-100; higher = stronger inhibition) entry is “inactive”.

For `O=C(NCc1ccc(Cl)cc1)NCc1ccc(Cl)cc1`, the normalized B-score (activity score, 25-100; higher = stronger inhibition) entry is “inactive”.

For the molecule `CCN(CC)C(=O)Oc1ccc(OC(=O)N(CC)CC)cc1`, the normalized B-score (activity score, 25-100; higher = stronger inhibition) entry is “inactive”.

`CC1(C)CC(N2CCN(C(c3ccccc3)c3ccccc3)CC2)=CC(=[N+]2CCCCC2)C1`: the normalized B-score (activity score, 25-100; higher = stronger inhibition) is 100 (active).

`COC(c1ccccc1)(c1ccccc1)C(Oc1nc(C)cc(C)n1)C(=O)O` (stereo not given): the normalized B-score (activity score, 25-100; higher = stronger inhibition) entry is “inactive”.

In the case of `O=C(/C=C/Nc1ccc(S(=O)(=O)Nc2cnc3ccccc3n2)cc1)c1cccnc1`, the normalized B-score (activity score, 25-100; higher = stronger inhibition) entry was “inactive”.

Take `Cc1ccc(C2C3=C(Nc4[nH]n(-c5ccccc5)c(=O)c42)c2ccccc2C3=O)cc1` (stereo not given): the normalized B-score (activity score, 25-100; higher = stronger inhibition) entry was “inactive”.

On to `CC(=O)Nc1ccc(NC(=O)CSc2nnnn2-c2ccccc2F)cc1`, for which the normalized B-score (activity score, 25-100; higher = stronger inhibition) entry is “inactive”.

Turning to `CCOC(=O)C1CCN(c2ncnc3c2oc2ccc(Br)cc23)CC1`, the normalized B-score (activity score, 25-100; higher = stronger inhibition) was 100 (active).

On to `Cc1ccccc1NC(=O)C(C)c1ccc(-c2ccccc2)c(F)c1` (stereo not given), for which the normalized B-score (activity score, 25-100; higher = stronger inhibition) was 100 (active).

With `CCC(=O)NC(Nc1nc2ccc(C)cc2s1)(C(=O)OC)C(F)(F)F` (stereo not given), the normalized B-score (activity score, 25-100; higher = stronger inhibition) result is “inactive”.

On to `COc1ccc(C(=O)CCc2ccccc2O)c(OC)c1`, for which the normalized B-score (activity score, 25-100; higher = stronger inhibition) entry is “inactive”.

In the case of `COc1ccc(OC)c2sc(NC(=O)C3COc4ccccc4O3)nc12` (stereo not given), the normalized B-score (activity score, 25-100; higher = stronger inhibition) result was “inactive”.

As to `O=C(Cc1cccs1)NCc1cccc(C(F)(F)F)c1`, the normalized B-score (activity score, 25-100; higher = stronger inhibition) entry is “inactive”.

`CCCCNC(=O)CSc1nc2n[nH]c(C)c2c(=N)n1-c1cccc(Cl)c1C`: the normalized B-score (activity score, 25-100; higher = stronger inhibition) is 25 (active).

As for `Cc1cc(C)cc(OCC(=O)Nc2nc3ccc([N+](=O)[O-])cc3s2)c1`, the normalized B-score (activity score, 25-100; higher = stronger inhibition) is 100 (active).

Turning to `Cc1csc(NC(=S)Nc2cccc(Cl)c2)n1`, the normalized B-score (activity score, 25-100; higher = stronger inhibition) entry is “inactive”.

For the molecule `Cc1ccc(N2CC(C(=O)N3CCC4(CC3)CC(=O)c3ccccc3O4)CC2=O)cc1C` (stereo not given), the normalized B-score (activity score, 25-100; higher = stronger inhibition) entry is “inactive”.

With `CCOC(=O)N1CCN(C(=O)c2ccc(S(=O)(=O)Nc3cccc(C(F)(F)F)c3)cc2)CC1`, the normalized B-score (activity score, 25-100; higher = stronger inhibition) entry was “inactive”.

For `CCOC(=O)N1CCN(Cc2nc3cc(NC(C)=O)ccc3n2C)CC1`, the normalized B-score (activity score, 25-100; higher = stronger inhibition) entry is “inactive”.

Consider `C/C(=N\NS(=O)(=O)c1ccc(Cl)cc1)c1ccc(NC(=O)c2ccco2)cc1`, for which the normalized B-score (activity score, 25-100; higher = stronger inhibition) entry is “inactive”.

As for `Cc1ccc(F)cc1NC(=O)Cc1nn(C)c(=O)c2ccccc12`, the normalized B-score (activity score, 25-100; higher = stronger inhibition) is 100 (active).

Take `C[C@@H]1NC(=O)c2cc([N+](=O)[O-])cc(F)c2NCCC[C@@H](C(N)=O)NC(=O)[C@H](CC(N)=O)NC1=O`: the normalized B-score (activity score, 25-100; higher = stronger inhibition) result was “inactive”.

Take `CC(=O)Nc1ccc(OC(=O)COc2ccc(Br)cc2)cc1`: the normalized B-score (activity score, 25-100; higher = stronger inhibition) result was “inactive”.

With `O=C(CN1C(=O)S/C(=C\c2ccccc2F)C1=O)NCCCn1ccnc1`, the normalized B-score (activity score, 25-100; higher = stronger inhibition) result was “inactive”.

For `O=S(=O)(Nc1ccccc1Br)c1cccs1`, the normalized B-score (activity score, 25-100; higher = stronger inhibition) result is “inactive”.

Regarding `CCc1nc(C)ccc1OCC(=O)N(CC)CC`, the normalized B-score (activity score, 25-100; higher = stronger inhibition) result is “inactive”.

Consider `O=C(NCCS(=O)(=O)c1ccc(Br)cc1)c1ccccc1Cl`, for which the normalized B-score (activity score, 25-100; higher = stronger inhibition) result was “inactive”.

As to `CCCCC(=O)Nc1ccccc1N1CCN(c2ccc(F)cc2)CC1`, the normalized B-score (activity score, 25-100; higher = stronger inhibition) result was “inactive”.

In the case of `CCc1cc2c(NC3CCCC3)ncnc2s1`, the normalized B-score (activity score, 25-100; higher = stronger inhibition) entry is “inactive”.

`COc1ccc(-n2c(C)cc(C(=O)CSc3nnc(-c4cccs4)o3)c2C)cc1`: the normalized B-score (activity score, 25-100; higher = stronger inhibition) is 100 (active).

For `O=c1c(-c2cccc(Cl)c2)c[nH]n1-c1ccccc1`, the normalized B-score (activity score, 25-100; higher = stronger inhibition) entry was “inactive”.

Turning to `CSc1ncccc1C(=O)OCc1ccc(Br)cc1`, the normalized B-score (activity score, 25-100; higher = stronger inhibition) entry was “inactive”.

Consider `CCOc1cc(/C=C2/C(=N)N3OC(C)=CC3=NC2=O)ccc1OC`, for which the normalized B-score (activity score, 25-100; higher = stronger inhibition) result was “inactive”.

Consider `CCC(C)(C)c1ccc(OCC(=O)N(C)C)c(C(C)(C)CC)c1`, for which the normalized B-score (activity score, 25-100; higher = stronger inhibition) is 100 (active).

Consider `Cc1nn(-c2ccc([N+](=O)[O-])cc2)c(N)c1-c1ccccc1`, for which the normalized B-score (activity score, 25-100; higher = stronger inhibition) entry was “inactive”.

As for `CSCc1ccc(C(=O)Nc2cc(C)cc(C)c2)cc1`, the normalized B-score (activity score, 25-100; higher = stronger inhibition) entry was “inactive”.

As to `O=C1CC(c2ccccc2)=NN1c1ccc([N+](=O)[O-])cc1`, the normalized B-score (activity score, 25-100; higher = stronger inhibition) is 100 (active).

With `CCOC(=O)c1cccc(NC(=O)CCOc2ccccc2)c1`, the normalized B-score (activity score, 25-100; higher = stronger inhibition) result was “inactive”.

As to `CC(=O)c1c(C)[nH]c(C(=O)COC(=O)CCOc2ccc(C)cc2)c1C`, the normalized B-score (activity score, 25-100; higher = stronger inhibition) entry was “inactive”.

With `CSc1nnc2c(n1)OC(c1cn(C)c3ccccc13)N(C(C)=O)c1ccccc1-2` (stereo not given), the normalized B-score (activity score, 25-100; higher = stronger inhibition) result is “inactive”.

In the case of `CC(C)C(=O)Nc1cccc(NC(=S)NC(=O)C(c2ccccc2)c2ccccc2)c1`, the normalized B-score (activity score, 25-100; higher = stronger inhibition) result is “inactive”.

For `CC1=C/C(=N\OS(=O)(=O)c2ccccc2)C=CC1=O`, the normalized B-score (activity score, 25-100; higher = stronger inhibition) is 25 (active).

Consider `COC(=O)C1=C(C)NC(=O)CC1c1ccccc1OC` (stereo not given), for which the normalized B-score (activity score, 25-100; higher = stronger inhibition) result is “inactive”.

As to `CCOC(=O)N1CCN(C(=O)c2ccc3nc4cc(Cl)ccc4c(=O)n3c2)CC1`, the normalized B-score (activity score, 25-100; higher = stronger inhibition) entry is “inactive”.

With `Cc1ccc(OCc2nc3ccccc3n2C)cc1`, the normalized B-score (activity score, 25-100; higher = stronger inhibition) entry was “inactive”.

As for `CCOC(=O)NC(=O)/C(C#N)=C\c1ccccc1`, the normalized B-score (activity score, 25-100; higher = stronger inhibition) entry is “inactive”.

Regarding `Cc1cccc(-c2nc(CS(=O)CC(=O)NC(C)CCc3ccccc3)c(C)o2)c1` (stereo not given), the normalized B-score (activity score, 25-100; higher = stronger inhibition) entry was “inactive”.

For `COc1ccc(NC(=O)C2=CC(c3ccc(OC)c(OC)c3)=NS(=O)(=O)N2C)cc1`, the normalized B-score (activity score, 25-100; higher = stronger inhibition) is 25 (active).

For `O=C1CCC(=O)N(O)CCCCCNC(=O)CCC(=O)N(O)CCCCCNC(=O)CCC(=O)N(O)CCCCCN1`, the normalized B-score (activity score, 25-100; higher = stronger inhibition) entry is “inactive”.
